Only some compounds are listed: those with a hit (about 5.9% of all), similar ones and a draw of the others.
KB-3-1 tox: kills parental KB-3-1 adenocarcinoma cells. KB-3-1 viability, CellTiter-Glo ATP luminescence, 72 h. 400,000 tested, 1.4% active. AID 1347075. Potency, µM (doses to about 46.1 µM), usual class: cytotoxic; further: on the % scale 0 is the no-effect control and ±100 the full control effect; nearly all actives have a fitted effect of over 60% in size
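Parental KB-3-1 adenocarcinoma cells in phenol-red-free DMEM with 10% FBS were pin-treated with compounds at several concentrations, incubated 72 h at 37 °C, and viability read by CellTiter-Glo luminescence; concentration-effect curves were fitted after normalization.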
KB-V1 MDR tox: kills drug-selected multidrug resistant KB-V1 cells. KB-V1 MDR cells viability, CellTiter-Glo, 72 h. Potency, µM (top dose mostly 46.1 µM), actives largely listed as cytotoxic. 400,000 tested, 3.4% active; further: on the % scale 0 is the no-effect control and ±100 the full control effect; nearly all actives have a fitted effect of over 60% in size
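Cells of the MDR subline KB-V1 are plated, dosed with compound at multiple concentrations, and incubated 72 h at 37 degrees C; CellTiter-Glo is then added and luminescence read after 10 min.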
S2 tox: viability counter-screen for ATXN expression inhibitors; Potency, µM (top dose mostly 56.7 µM), most hits filed as cytotoxic; 400,000 tested, 0.49% active; AID 651635; S2 cells (HEK-293 line with an ATXN2-luciferase reporter) viability, CellTiter-Fluor protease fluorescence, 24 h; further: nearly all actives have a fitted effect of over 40% in size
HepG2 viability: counter-screen for TGF-b inhibitors: cytotoxicity in HepG2 cells | HepG2 CAGA-GFP viability, ATP luminescence, 18 h | Potency, µM (titrated, usually from 46.1 µM), without a hit: at the top dose activity change, negative = cytotoxicity, hits mostly cytotoxic | 410,000 tested, 0.76% active | AID 588856
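HepG2 CAGA-GFP cells (1000/well, DMEM with 1% FBS) received compound, then TGF-beta at 500 pg/mL final, and were incubated 18 hours at 37 degrees C. Viability was read by CellTiter-Glo luminescence. Media-only wells were set as complete cell-killing and DMSO as no toxicity.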
TGFb SMAD3 inh: TGF-b pathway inhibition. HepG2 CAGA-GFP TGF-b/SMAD3 reporter, GFP fluorescence, 18 h; TGF-beta stimulated, 500 pg/mL final. Potency, µM (highest dose often 46.1 µM), without a hit: top-dose activity, negative = inhibition, most hits filed as inhibitors. 410,000 tested, 1.2% active. AID 588855; further: on the % scale 0 is the no-effect control and ±100 the full control effect; nearly all actives have a fitted effect of over 65% in size
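First, reporter cells (HEPG2 CAGA-GFP) rested 2 h at 37 degrees C. Next, compounds were pinned in and TGF-beta added to 500 pg/mL final. After 18 h, GFP was imaged per cell and summed per well.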
ATXN2 expr inh: inhibitors of ATXN2 expression. HEK-293 ATXN2-luciferase reporter, luminescence, 24 h. Potency, µM (titrated, usually from 57 µM), inactives show at the highest dose activity change, negative = inhibition, usual class: inhibitors. 360,000 tested, 0.72% active. AID 1745845; further: on the % scale 0 is the no-effect control and ±100 the full control effect; nearly all actives have a fitted effect of over 55% in size
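ATXN2-luciferase reporter cells (luciferase flanked by upstream and downstream ATXN2 gene portions) were treated 24 h at 37 °C with compounds at up to 57 uM. SteadyGlo luminescence gave expression; GF-AFC fluorescence gave viability.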
An asterisk follows results filed as active; i = inactive; ? = inconclusive; / = no result shown. The call rests on the fitted dose curve; in most records, active means well fitted curve in the direction sought with a large enough effect; inconclusive means small, poorly fitted or top-dose-only effect, or another doubt; inactive means no such curve, though single readings can be large; an effect the other way counts as inactive or inconclusive. Potency means the concentration at half of the fitted maximal effect.

SMILES | KB-3-1 tox | KB-V1 MDR tox | S2 tox | HepG2 viability | TGFb SMAD3 inh | ATXN2 expr inh
CCOC(=O)C(C(C)=O)c1c(Br)c(O)c(O)c2c(C(=O)c3ccc(C)cc3)coc12 (stereo not drawn) | i | 21µM* | ? | -41% | 10µM* | 14µM*
CCOc1ccc(-c2cc(C(=O)N/N=C/c3cccnc3)c3ccccc3n2)cc1 | 8.2µM* | ? | ? | -19% | 1% | 40%
CCc1nnc2n1N=C(c1ccc(OC)cc1)CS2 | 23µM* | 16µM* | i | -12% | 34% | -5%
COc1ccc(-c2csc3ncn(Cc4ccccc4)c(=O)c23)cc1 | i | i | i | 6% | 39% | /
CC(C)=CCC/C(C)=C/COc1c2ccoc2cc2oc(=O)ccc12 | / | / | / | -19% | -28% | /
Cc1cc(NC(=O)CSc2cn(CCNC(=O)c3ccc(Cl)cc3)c3ccccc23)no1 | i | i | 19µM* | -30% | -6% | 0%
O=C(NCc1nc2ccccc2[nH]1)C1=C[C@H](c2ccc(C(F)(F)F)cc2)C[C@H](OCc2ccc(CO)cc2)O1 | ? | i | ? | -31% | 11µM* | ?
Cc1ccc(-c2nn(-c3ccccc3)cc2C=C2C(=O)CC(C)(C)CC2=O)cc1 | ? | 18µM* | ? | -2% | ? | -25%
Cn1c2ccccc2c(=O)c2c(=O)n(C3CCCCCC3)c(C3CCCCC3)nc21 | ? | ? | / | 5% | ? | 415%
CCC1CN(CCNC(=O)c2cccc(N3CCCC3=O)c2)Cc2cc(OC)ccc2O1 (stereo not drawn) | / | / | i | / | / | /
CC(C)CN(CCCNC(=O)c1cn(C)c2ccc(S(=O)(=O)N(C)C3CCCCC3)cc2c1=O)CC(C)C | i | i | i | -36% | 0% | 7%
CCOc1cc(C2c3c(oc4ccc(F)cc4c3=O)C(=O)N2Cc2ccco2)ccc1O (stereo not drawn) | i | i | i | -12% | 1% | 5%
CC1(C)SCCN(S(=O)(=O)c2ccc(OCC#CCO)cc2)[C@@H]1C(=O)NO | / | / | / | / | / | -14%
O=C(Nc1nc2ccccc2s1)c1ccc([N+](=O)[O-])o1 | ? | ? | ? | -30% | ? | /
CC(C)CCNC(=O)c1cnn2c(C(F)(F)F)cc(-c3ccco3)nc12 | ? | 11µM* | i | 0% | -21% | ?
CCCC(=O)N1CCN(c2ccc(NC(=S)NC(=O)CC)cc2)CC1 | i | 23µM* | i | 1% | -6% | 5%
Cn1c2ccccc2c(=O)c2c(=O)n(C3CCCCC3)c(-c3cccs3)nc21 | ? | 12µM* | i | 1% | 11% | ?
O=C(CCN1Cc2ccccc2OC(c2ccccc2F)C1)N1CCC(N2CCCC(O)C2)CC1 (stereo not drawn) | / | / | i | / | / | /
Cc1sc(NC(=S)NC(=O)CCc2ccccc2)c(C(N)=O)c1C | 0.18µM* | ? | ? | 13% | ? | -7%
COc1ccccc1C1CN(CCNC(=O)c2sccc2Cl)Cc2ccccc2O1 (stereo not drawn) | / | / | i | / | / | /
CC1(C)CC(=O)c2c(C(F)(F)F)nn(-c3ccc(C(N)=O)c(NC4CCC(OC(=O)CN)CC4)c3)c2C1 (stereo not drawn) | / | / | / | / | / | 0.22µM*
C/C(=N\NC(=O)c1cc(Cl)ccc1O)c1ccc(Br)s1 | ? | 21µM* | ? | -6% | -5% | 11%
Cc1ccc2c(c1C)-c1c(ccc(C)c1C)C(=O)C2=O | 3.3µM* | 0.65µM* | ? | 4µM* | 2.5µM* | ?
CCOc1ccc(/C=C/c2cc[n+](C)c3ccccc23)cc1OCC | ? | i | / | -4% | 6% | /
CCOC(=O)c1cc(-c2cccs2)nc2c1c(C)nn2-c1ccccn1 | i | i | ? | -22% | ? | ?
SMILES | KB-3-1 tox | KB-V1 MDR tox | S2 tox | HepG2 viability | TGFb SMAD3 inh | ATXN2 expr inh
Cc1cccc(C)c1Nc1c(-c2ccccc2F)nc2cccc(C)n12 | i | i | ? | -35% | ? | ?
CC(CN1CCc2nnc(CNC(=O)c3cccc(F)c3)n2CC1)c1ccccc1 (stereo not drawn) | / | / | i | / | / | /
COc1cc(=O)n2c(c1C(=O)NCc1ccc3c(c1)OCO3)CCN(C(=O)c1ccccc1F)CC2 | / | / | i | / | / | /
O=c1cc(CSc2nnc(COc3ccccc3)n2-c2ccccc2)c2ccccc2[nH]1 | i | i | i | -3% | 3% | 26%
CCCS(=O)(=O)N1CCCC(c2nc(-c3ccc(OC)cc3)no2)C1 (stereo not drawn) | i | 13µM* | i | -7% | -18% | 3%
COc1cc(OC)c(NC(=O)CC(c2cccs2)N2Cc3ccccc3C2=O)cc1Cl (stereo not drawn) | i | i | i | -54% | -59% | -19%
CC1=CC(C)(C)N2C(=O)C3(C(C#N)=C(N)Oc4cc(O)ccc43)c3c(C)c(C)cc1c32 (stereo not drawn) | ? | ? | 13µM* | -107% | ? | ?
Cc1ccc(Cn2c(C)c(C(=O)NCC(C)C)sc2=O)cc1 | i | 13µM* | i | -2% | 2% | 10%
COc1cccc(-c2cc(C(=O)Nc3cc(OC)c(OC)c(OC)c3)no2)c1 | ? | 3.7µM* | i | -21% | 2% | -38%
Cc1ccc(NC(=O)c2cc(=O)c3ccccc3o2)cc1S(=O)(=O)N1CCCCC1 | ? | 9.2µM* | i | -5% | 1% | -39%
COc1cc(CNc2ccc3[nH]c(=O)[nH]c3c2)ccc1OCc1ccc(Cl)cc1 | i | i | ? | -54% | 11µM* | 4%
CCc1ccc(-n2c(N3CCN(c4cccc(C)c4C)CC3)nc3ccccc3c2=O)cc1 | / | / | / | 0% | 2% | /
COc1ccc(-c2c3c(=O)n(C)c(=O)n(C)c3c3c(-c4ccccc4)nc4ccccc4n23)cc1 | i | i | i | 0% | 1% | 4%
O=c1[nH]c(-c2ccc(C(F)(F)F)cc2)nc2c1CSCC2 | / | / | / | / | / | 13%
Cc1cccc(-n2cnc3cc(C(=O)NCC4CCCO4)ccc32)c1 (stereo not drawn) | 18µM* | ? | i | -32% | -9% | /
CCc1ccc(-n2nc(C)c3c(C(=O)Nc4cccc(C(F)(F)F)c4)cc(C)nc32)cc1 | i | ? | i | -28% | -13% | ?

Screens (PubChem)
